Source: the supplement of paper PMC11732987, “Enantioselective OTUD7B fragment discovery through chemoproteomics screening and high-throughput optimisation” (Communications Chemistry, 2025)

Experiments:
Experiment in all cases: log2 ratio of Biotin-Ahx-Ub-VS probe labelling (fragment/DMSO); higher = less target engagement (more negative = stronger competition), active = hit call of the paper (q ≤ 0.05, log2 ratio ≤ -1)
Settings in all cases: compound concentration: 200 uM; treatment time: 3 h
ALG13 = biological target: T1, ALG13 (UniProt Q9NP73)
T1 sequence (whole entry): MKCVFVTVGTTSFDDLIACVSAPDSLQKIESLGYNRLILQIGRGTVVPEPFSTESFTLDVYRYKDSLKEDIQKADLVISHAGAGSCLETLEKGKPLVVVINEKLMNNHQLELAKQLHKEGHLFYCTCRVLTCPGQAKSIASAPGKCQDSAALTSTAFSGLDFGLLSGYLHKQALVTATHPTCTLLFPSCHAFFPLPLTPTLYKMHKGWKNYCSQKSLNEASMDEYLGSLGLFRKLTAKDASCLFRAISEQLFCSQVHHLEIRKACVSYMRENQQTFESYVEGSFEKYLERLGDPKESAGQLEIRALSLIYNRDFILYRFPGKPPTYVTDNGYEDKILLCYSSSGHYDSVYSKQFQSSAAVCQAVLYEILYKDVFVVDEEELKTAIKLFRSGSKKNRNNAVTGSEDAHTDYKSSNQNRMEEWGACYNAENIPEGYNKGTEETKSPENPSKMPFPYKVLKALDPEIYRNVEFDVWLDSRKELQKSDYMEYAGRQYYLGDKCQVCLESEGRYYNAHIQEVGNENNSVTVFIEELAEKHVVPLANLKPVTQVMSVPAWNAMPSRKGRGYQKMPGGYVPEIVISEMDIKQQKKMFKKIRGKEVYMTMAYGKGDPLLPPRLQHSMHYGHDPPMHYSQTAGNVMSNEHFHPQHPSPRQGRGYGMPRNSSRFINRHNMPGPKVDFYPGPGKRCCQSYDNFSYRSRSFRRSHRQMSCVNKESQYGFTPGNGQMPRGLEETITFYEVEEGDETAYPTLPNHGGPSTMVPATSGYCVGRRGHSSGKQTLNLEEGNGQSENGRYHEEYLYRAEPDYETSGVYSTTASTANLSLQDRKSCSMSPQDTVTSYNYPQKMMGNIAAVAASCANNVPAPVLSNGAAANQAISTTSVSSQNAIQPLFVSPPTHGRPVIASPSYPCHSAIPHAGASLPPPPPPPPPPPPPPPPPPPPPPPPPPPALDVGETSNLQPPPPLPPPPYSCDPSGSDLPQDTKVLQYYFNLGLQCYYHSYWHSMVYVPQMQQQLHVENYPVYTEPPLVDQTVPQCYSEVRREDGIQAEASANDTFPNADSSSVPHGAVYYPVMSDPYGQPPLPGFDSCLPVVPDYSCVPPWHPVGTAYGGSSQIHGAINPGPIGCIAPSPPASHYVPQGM
How it was run: (§1)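 HEK293T lysate, 495 µg per sample in Tris/CHAPS/IGEPAL buffer with protease inhibitors, was treated in triplicate with fragment at 200 µM or vehicle for 3 h and then with Biotin-Ahx-Ub-VS at 0.5 µM final for 1 h. Labelled DUBs were NeutrAvidin-enriched, digested with LysC and trypsin, and run by diaPASEF LC-MS/MS. Spectronaut label-free quantities were global-median-normalised, and values are average log2 fragment/vehicle ratios by unpaired t-test on proteins with ≥2 unique peptides.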

ATXN3 = ATXN3 (UniProt P54252)
Chain of ATXN3 (P54252 whole entry): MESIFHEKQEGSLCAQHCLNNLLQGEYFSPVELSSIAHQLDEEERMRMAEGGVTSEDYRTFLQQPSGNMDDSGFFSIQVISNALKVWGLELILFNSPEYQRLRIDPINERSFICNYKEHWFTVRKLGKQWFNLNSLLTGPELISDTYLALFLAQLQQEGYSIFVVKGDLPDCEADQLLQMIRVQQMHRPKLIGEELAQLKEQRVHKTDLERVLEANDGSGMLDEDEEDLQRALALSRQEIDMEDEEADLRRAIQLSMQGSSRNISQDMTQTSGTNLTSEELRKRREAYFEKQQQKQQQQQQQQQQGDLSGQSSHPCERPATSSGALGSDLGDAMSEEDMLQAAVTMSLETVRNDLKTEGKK
How it was run: as §1

BAP1 = biological target: T2, BAP1 (UniProt Q92560)
T2 sequence (whole entry): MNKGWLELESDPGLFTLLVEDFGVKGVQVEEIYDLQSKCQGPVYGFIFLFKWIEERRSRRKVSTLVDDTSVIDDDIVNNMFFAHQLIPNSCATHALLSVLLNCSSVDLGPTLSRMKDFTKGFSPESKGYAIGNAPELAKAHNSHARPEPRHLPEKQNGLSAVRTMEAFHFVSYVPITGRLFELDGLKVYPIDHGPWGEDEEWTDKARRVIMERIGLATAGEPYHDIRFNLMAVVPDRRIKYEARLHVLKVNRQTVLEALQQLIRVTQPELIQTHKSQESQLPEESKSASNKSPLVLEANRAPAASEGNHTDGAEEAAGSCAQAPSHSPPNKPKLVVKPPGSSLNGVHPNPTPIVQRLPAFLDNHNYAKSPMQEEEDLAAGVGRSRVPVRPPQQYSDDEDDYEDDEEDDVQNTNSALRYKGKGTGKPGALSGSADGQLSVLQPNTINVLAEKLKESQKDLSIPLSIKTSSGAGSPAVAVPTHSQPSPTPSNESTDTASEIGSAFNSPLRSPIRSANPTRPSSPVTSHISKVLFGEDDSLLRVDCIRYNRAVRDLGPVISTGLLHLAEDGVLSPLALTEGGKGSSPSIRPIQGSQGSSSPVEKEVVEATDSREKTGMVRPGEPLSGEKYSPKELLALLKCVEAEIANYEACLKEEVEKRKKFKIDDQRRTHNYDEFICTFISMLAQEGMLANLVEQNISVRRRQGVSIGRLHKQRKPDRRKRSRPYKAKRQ
How it was run: as §1

EIF3F = EIF3F (UniProt O00303)
Chain of EIF3F (O00303 whole entry): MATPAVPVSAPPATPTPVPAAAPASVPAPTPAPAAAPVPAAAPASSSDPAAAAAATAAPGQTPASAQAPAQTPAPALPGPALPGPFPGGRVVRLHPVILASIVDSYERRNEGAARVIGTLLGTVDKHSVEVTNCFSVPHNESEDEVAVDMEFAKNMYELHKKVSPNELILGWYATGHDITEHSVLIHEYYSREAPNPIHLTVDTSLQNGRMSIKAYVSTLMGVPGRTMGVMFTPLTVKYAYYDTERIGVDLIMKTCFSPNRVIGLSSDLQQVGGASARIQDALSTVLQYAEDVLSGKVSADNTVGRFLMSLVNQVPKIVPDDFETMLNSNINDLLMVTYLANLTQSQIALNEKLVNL
How it was run: as §1

EIF3H = EIF3H (UniProt O15372)
Chain of EIF3H (O15372 whole entry): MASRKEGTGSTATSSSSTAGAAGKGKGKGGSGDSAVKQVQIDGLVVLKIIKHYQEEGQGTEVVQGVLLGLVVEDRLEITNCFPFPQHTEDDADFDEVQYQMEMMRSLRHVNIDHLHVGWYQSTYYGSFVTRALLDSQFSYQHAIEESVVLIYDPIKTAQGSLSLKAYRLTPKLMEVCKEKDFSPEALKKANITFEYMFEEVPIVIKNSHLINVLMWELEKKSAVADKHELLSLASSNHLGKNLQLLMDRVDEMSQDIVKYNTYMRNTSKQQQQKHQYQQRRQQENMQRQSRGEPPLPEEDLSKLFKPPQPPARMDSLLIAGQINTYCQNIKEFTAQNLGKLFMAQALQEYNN
How it was run: as §1

FAM105A = biological target: T3, FAM105A (UniProt Q9NUU6)
T3 sequence (whole entry): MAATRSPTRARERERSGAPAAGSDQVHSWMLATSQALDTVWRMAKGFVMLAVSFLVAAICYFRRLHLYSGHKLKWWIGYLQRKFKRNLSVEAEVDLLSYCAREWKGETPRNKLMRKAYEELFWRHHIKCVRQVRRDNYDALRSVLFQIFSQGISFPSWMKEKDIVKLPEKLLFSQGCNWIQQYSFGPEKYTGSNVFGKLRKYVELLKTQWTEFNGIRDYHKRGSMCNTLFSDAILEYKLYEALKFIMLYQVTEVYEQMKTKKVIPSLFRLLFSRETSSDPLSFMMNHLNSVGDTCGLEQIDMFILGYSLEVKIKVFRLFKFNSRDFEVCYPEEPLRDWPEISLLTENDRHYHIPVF
How it was run: as §1

OTUB1 = OTUB1 (UniProt Q96FW1)
Chain of OTUB1 (Q96FW1 whole entry): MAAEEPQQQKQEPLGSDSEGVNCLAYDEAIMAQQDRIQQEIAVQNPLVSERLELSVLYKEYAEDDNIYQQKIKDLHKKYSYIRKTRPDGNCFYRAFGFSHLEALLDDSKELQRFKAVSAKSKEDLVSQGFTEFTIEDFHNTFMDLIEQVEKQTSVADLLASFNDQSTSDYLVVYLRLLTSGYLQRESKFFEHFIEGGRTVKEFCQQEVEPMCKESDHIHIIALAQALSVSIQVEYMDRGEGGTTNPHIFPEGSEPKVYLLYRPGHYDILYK
How it was run: as §1

OTUD4 = biological target: T4, OTUD4 (UniProt Q01804)
T4 sequence (whole entry): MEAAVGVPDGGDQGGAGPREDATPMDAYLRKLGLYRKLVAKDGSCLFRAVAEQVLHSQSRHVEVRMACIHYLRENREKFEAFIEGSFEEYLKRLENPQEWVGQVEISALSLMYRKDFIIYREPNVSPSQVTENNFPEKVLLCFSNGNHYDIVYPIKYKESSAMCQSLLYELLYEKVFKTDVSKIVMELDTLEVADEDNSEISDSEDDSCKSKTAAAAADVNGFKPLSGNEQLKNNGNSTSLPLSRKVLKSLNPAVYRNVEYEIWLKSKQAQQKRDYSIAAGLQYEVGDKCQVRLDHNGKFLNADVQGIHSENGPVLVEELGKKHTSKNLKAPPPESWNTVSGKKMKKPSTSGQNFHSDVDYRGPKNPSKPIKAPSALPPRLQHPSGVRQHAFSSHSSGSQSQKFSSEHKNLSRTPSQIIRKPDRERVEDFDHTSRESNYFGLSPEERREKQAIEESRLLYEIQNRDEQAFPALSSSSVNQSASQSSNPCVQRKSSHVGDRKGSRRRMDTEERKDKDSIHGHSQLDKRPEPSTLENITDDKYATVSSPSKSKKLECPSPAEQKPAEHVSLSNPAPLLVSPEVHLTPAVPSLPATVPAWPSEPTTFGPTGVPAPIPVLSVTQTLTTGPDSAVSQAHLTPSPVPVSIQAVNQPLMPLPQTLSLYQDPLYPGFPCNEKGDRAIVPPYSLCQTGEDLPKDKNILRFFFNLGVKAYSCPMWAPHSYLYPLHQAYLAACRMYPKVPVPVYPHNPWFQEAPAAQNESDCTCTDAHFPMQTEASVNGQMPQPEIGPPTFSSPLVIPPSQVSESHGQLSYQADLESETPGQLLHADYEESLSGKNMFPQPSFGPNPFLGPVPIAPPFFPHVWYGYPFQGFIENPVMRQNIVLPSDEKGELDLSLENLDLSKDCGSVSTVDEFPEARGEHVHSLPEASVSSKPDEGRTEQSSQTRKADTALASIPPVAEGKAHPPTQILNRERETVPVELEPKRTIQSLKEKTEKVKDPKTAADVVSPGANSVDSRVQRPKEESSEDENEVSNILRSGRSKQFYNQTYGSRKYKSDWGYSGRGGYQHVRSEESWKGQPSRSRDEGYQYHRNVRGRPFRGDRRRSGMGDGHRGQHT
How it was run: as §1

OTUD5 = biological target: T5, OTUD5 (UniProt Q96G74)
T5 sequence (whole entry): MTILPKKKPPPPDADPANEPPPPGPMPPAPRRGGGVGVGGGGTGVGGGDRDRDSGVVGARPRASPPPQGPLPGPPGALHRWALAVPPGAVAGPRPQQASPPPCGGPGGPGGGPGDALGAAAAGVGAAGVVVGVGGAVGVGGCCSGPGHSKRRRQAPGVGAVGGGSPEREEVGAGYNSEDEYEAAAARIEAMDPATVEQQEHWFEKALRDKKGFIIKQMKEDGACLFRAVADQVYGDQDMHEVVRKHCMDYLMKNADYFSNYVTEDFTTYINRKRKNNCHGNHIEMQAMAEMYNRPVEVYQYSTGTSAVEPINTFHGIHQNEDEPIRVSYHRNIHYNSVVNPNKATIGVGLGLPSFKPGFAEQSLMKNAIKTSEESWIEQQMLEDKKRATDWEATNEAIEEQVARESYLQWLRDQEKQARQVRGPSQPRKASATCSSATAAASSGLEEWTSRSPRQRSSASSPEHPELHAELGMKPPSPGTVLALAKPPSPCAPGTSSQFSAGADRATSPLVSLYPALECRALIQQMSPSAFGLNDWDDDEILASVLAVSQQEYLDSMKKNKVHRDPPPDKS
How it was run: as §1

Measured: log2 ratio of Biotin-Ahx-Ub-VS probe labelling

Cc1ncsc1CCNC(=O)CCl
inactive: ATXN3 0.0484 | BAP1 -0.27 | EIF3F 0.501 | EIF3H 0.195 | FAM105A 0.185 | OTUB1 0.885 | OTUD4 -0.271 | OTUD5 0.163
active: ALG13 -1.18
